# From the supplement of paper PMC8728848
# The entries come from a sample that favours the strongest signals as a whole.
# How the values were obtained:
# Assay in all cases: glycan array binding signal (z-score within array); higher = stronger binding
# Conditions in all cases: glycan notation: IUPAC condensed, linker removed
# [1] = biological target: Fuc(a1-2)Gal(b1-4)GlcNAc(b1-3)Gal(b1-4)GlcNAc
# Summary of the method: (§1)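 Negative Z-scores can be read as non-binding. The Z-score is calculated within each array and then averaged across arrays of one protein sequence at different concentrations or buffers and across linkers. Arrays, 3228 in all, were curated from the Consortium for Functional Glycomics database and kept only where the protein sequence was available.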
# [2] = biological target: Fuc(a1-2)Gal(b1-4)[Fuc(a1-3)]GlcNAc(b1-3)Gal(b1-4)[Fuc(a1-3)]GlcNAc
# Summary of the method: as §1
# [3] = biological target: Fuc(a1-2)[Gal(a1-3)]Gal(b1-4)[Fuc(a1-3)]GlcNAc
# Summary of the method: as §1
# [4] = biological target: Fuc(a1-3)[Gal(b1-4)]GlcNAc(b1-2)Man(a1-3)[Fuc(a1-3)[Gal(b1-4)]GlcNAc(b1-2)Man(a1-6)]Man(b1-4)GlcNAc(b1-4)[Fuc(a1-6)]GlcNAc
# Summary of the method: as §1
# [5] = biological target: Gal(a1-3)Gal(b1-4)[Fuc(a1-3)]GlcNAc(b1-2)Man(a1-3)[Gal(a1-3)Gal(b1-4)[Fuc(a1-3)]GlcNAc(b1-2)Man(a1-6)]Man(b1-4)GlcNAc(b1-4)GlcNAc
# Summary of the method: as §1
# [6] = biological target: Gal(a1-3)GalNAc
# Summary of the method: as §1
# [7] = biological target: Gal(a1-6)Glc
# Summary of the method: as §1
# [8] = biological target: Gal(b1-3)Gal(b1-4)GlcNAc
# Summary of the method: as §1
# [9] = biological target: Gal(b1-3)GalNAc
# Summary of the method: as §1
# [10] = biological target: Gal(b1-3)GalNAc(a1-3)[Fuc(a1-2)]Gal(b1-4)GlcNAc
# Summary of the method: as §1
# [11] = biological target: Gal(b1-3)GlcNAc(b1-2)Man(a1-3)[Gal(b1-3)GlcNAc(b1-2)Man(a1-6)]Man(b1-4)GlcNAc(b1-4)[Fuc(a1-6)]GlcNAc
# Summary of the method: as §1
# [12] = biological target: Gal(b1-3)[Fuc(a1-4)]GlcNAc(b1-3)Gal(b1-4)[Fuc(a1-3)]GlcNAc
# Summary of the method: as §1
# [13] = biological target: Gal(b1-4)GlcNAc(b1-2)Man(a1-6)Man(b1-4)GlcNAc(b1-4)GlcNAc
# Summary of the method: as §1
# [14] = biological target: Gal3S(b1-4)Glc6S
# Summary of the method: as §1
# [15] = biological target: Gal3S(b1-4)GlcNAc6S
# Summary of the method: as §1
# [16] = biological target: Gal3S6S(b1-4)GlcNAc6S
# Summary of the method: as §1
# [17] = biological target: Gal6S(b1-4)GlcNAc
# Summary of the method: as §1
# [18] = biological target: GlcNAc(a1-4)Gal(b1-4)GlcNAc(b1-3)Gal(b1-4)GlcNAc
# Summary of the method: as §1
# [19] = biological target: GlcNAc(b1-2)Man(a1-3)[GlcNAc(b1-2)Man(a1-6)]Man(b1-4)GlcNAc(b1-4)[Fuc(a1-6)]GlcNAc
# Summary of the method: as §1
# [20] = biological target: GlcNAc(b1-3)[GlcNAc(b1-6)]GalNAc
# Summary of the method: as §1
# [21] = biological target: GlcNAc(b1-4)GlcNAc(b1-4)GlcNAc(b1-4)GlcNAc(b1-4)GlcNAc
# Summary of the method: as §1
# [22] = biological target: GlcNAc3Prop(b1-4)GlcNAc
# Summary of the method: as §1
# [23] = biological target: Man(a1-2)Man(a1-3)[Man(a1-2)Man(a1-6)]Man
# Summary of the method: as §1
# [24] = biological target: Man(a1-6)Man
# Summary of the method: as §1
# [25] = biological target: Neu5Ac(a2-3)Gal(b1-4)GlcNAc(b1-3)Gal(b1-4)[Fuc(a1-3)]GlcNAc
# Summary of the method: as §1
# [26] = biological target: Neu5Gc(a2-3)Gal(b1-4)GlcNAc
# Summary of the method: as §1
# [27] = biological target: Fuc(a1-2)Gal(b1-4)GlcNAc(b1-3)Gal(b1-4)GlcNAc(b1-3)Gal(b1-4)GlcNAc
# Summary of the method: as §1
# [28] = biological target: Fuc(a1-2)Gal(b1-4)[Fuc(a1-3)]GlcNAc(b1-3)Gal(b1-4)[Fuc(a1-3)]GlcNAc(b1-3)Gal(b1-4)[Fuc(a1-3)]GlcNAc
# Summary of the method: as §1
# [29] = biological target: Fuc(a1-2)[GalNAc(a1-3)]Gal(b1-4)GlcNAc
# Summary of the method: as §1
# [30] = biological target: Fuc(a1-3)GlcNAc
# Summary of the method: as §1
# [31] = biological target: Gal(a1-4)Gal(b1-4)Glc
# Summary of the method: as §1
# [32] = biological target: Gal(b1-2)Gal
# Summary of the method: as §1
# [33] = biological target: Gal(b1-3)GalNAc(b1-4)[Neu5Ac(a2-3)]Gal(b1-4)Glc
# Summary of the method: as §1
# [34] = biological target: Gal(b1-4)GlcNAc
# Summary of the method: as §1
# [35] = biological target: Gal(b1-4)GlcNAc(b1-3)Gal(b1-4)[Fuc(a1-3)]GlcNAc(b1-3)Gal(b1-4)[Fuc(a1-3)]GlcNAc
# Summary of the method: as §1
# [36] = biological target: Gal3S(b1-4)GlcNAc
# Summary of the method: as §1
# [37] = biological target: Gal4S6S(b1-4)GlcNAc
# Summary of the method: as §1
# [38] = biological target: Gal6S(b1-4)Glc6S
# Summary of the method: as §1
# [39] = biological target: Glc(a1-4)Glc
# Summary of the method: as §1
# [40] = biological target: Glc(a1-6)Glc(a1-6)Glc
# Summary of the method: as §1
# [41] = biological target: Glc(b1-4)Glc
# Summary of the method: as §1
# [42] = biological target: Man(a1-2)Man(a1-2)Man(a1-6)[Man(a1-3)]Man
# Summary of the method: as §1
# [43] = biological target: Neu5Ac(a2-3)[GalNAc(b1-4)]Gal(b1-4)Glc
# Summary of the method: as §1
# [44] = biological target: Neu5Gc(a2-3)Gal(b1-4)Glc
# Summary of the method: as §1
binder,measurement,setting,value
"FedF (Escherichia coli), Q47212 (protein) MRLKYILIIPLLLISLSVFASTLQVDKSVSYDWINSSASSAQVTGTLLGTGKTNTTQMPALYTWQHQIYNVNFIPSSSGTLTCQAGTILVWKNGRETQYALECRVSIHHSSGSINESQWGQQSQVGFGTACGNKKCRFTGFEISLRIPPNAQTYPLSSGDLKGSFSLTNKEVNWSASIYVPAIAKSYRLDTSITLPDTVNLKQNQATPVYYTFSAPSVSNTITGIPNQNDMPSSNVKLTIGPIQSKTTALYVQPDATGSWYDLSKSITMTVVKSSMLNFKGINAKPGNVTLSVPIVFEIQ",glycan array binding signal (z-score),[1],-0.446
same,glycan array binding signal (z-score),[2],-0.053
same,glycan array binding signal (z-score),[3],0.755
same,glycan array binding signal (z-score),[4],-0.17
same,glycan array binding signal (z-score),[5],-0.084
same,glycan array binding signal (z-score),[6],-0.219
same,glycan array binding signal (z-score),[7],0.241
same,glycan array binding signal (z-score),[8],-0.144
same,glycan array binding signal (z-score),[9],-0.092
same,glycan array binding signal (z-score),[10],-0.088
same,glycan array binding signal (z-score),[11],0.741
same,glycan array binding signal (z-score),[12],-0.274
same,glycan array binding signal (z-score),[13],0.184
same,glycan array binding signal (z-score),[14],1.04
same,glycan array binding signal (z-score),[15],0.729
same,glycan array binding signal (z-score),[16],1.97
same,glycan array binding signal (z-score),[17],0.402
same,glycan array binding signal (z-score),[18],0.918
same,glycan array binding signal (z-score),[19],1.99
same,glycan array binding signal (z-score),[20],-0.248
same,glycan array binding signal (z-score),[21],-0.269
same,glycan array binding signal (z-score),[22],13.7
same,glycan array binding signal (z-score),[23],0.257
same,glycan array binding signal (z-score),[24],-0.145
same,glycan array binding signal (z-score),[25],-0.292
same,glycan array binding signal (z-score),[26],-0.223
FaeGac (Escherichia coli) (protein) WMTGDFNGSVDIGGSITADDYRQKWEWKVGTGLNGFGNVLNDLTNGGTKLTITVTGNKPILLGRTKEAFATPVTGGVDGIPHIAFTDYEGASVVLRNPDGETNKKGLAYFVLPMKNAEGTKVGSVKVNASYAGVLGRGGVTSADGELLSLFADGLSSIFYGGLPRGSELSAGSAAAERTKLFGSLSRNDILGQIQRVNANITSLVDVAGSYRENMEYTDGTVVSAAYALGIANGQTIEATFNQAVTTSTQWSAPLNVAITYY,glycan array binding signal (z-score),[1],-0.23
same,glycan array binding signal (z-score),[27],-0.359
same,glycan array binding signal (z-score),[28],-0.161
same,glycan array binding signal (z-score),[29],-0.577
same,glycan array binding signal (z-score),[30],0.65
same,glycan array binding signal (z-score),[31],-0.179
same,glycan array binding signal (z-score),[32],0.274
same,glycan array binding signal (z-score),[33],-0.107
same,glycan array binding signal (z-score),[34],-0.506
same,glycan array binding signal (z-score),[35],0.771
same,glycan array binding signal (z-score),[36],0.384
same,glycan array binding signal (z-score),[16],-0.43
same,glycan array binding signal (z-score),[37],-0.495
same,glycan array binding signal (z-score),[38],0.68
same,glycan array binding signal (z-score),[39],10.9
same,glycan array binding signal (z-score),[40],6.96
same,glycan array binding signal (z-score),[41],2.95
same,glycan array binding signal (z-score),[42],2.13
same,glycan array binding signal (z-score),[43],0.008
same,glycan array binding signal (z-score),[44],-0.764
